Source: PubChem BioAssay (NCI)
Values joined by “and” are separate entries in the source; they are usually repeats but may differ in a detail not shown here. Equal entries are not always repeated. Compounds without any hit were thinned out: in the full panel of roughly 83,000, 20% have a hit.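 For each line, cells grew in 96-well plates with the test compound present at a single concentration for 48 hours.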 A number with no mark means an inactive call. Active and inactive are the calls of the source. The calls were made as follows: active = growth percent below 10; inactive = the rest.

These molecules were tested on MDA-MB-468 breast (assay: NCI-60 one-dose screen, 48 h (100 = growth as untreated, 0 = no growth, -100 = all killed)). Settings: 10 µM unless noted.

Compound	growth
CCCCCc1c(C)[nH]c(/C=C2\N=C(c3ccc[nH]3)C=C2Oc2ccccc2)c1C	-59.3% [100 µM] (active)
COc1cccc2nc(Nc3cccc(NC(=O)c4ccc(N5CCN(C)CC5)c(C(F)(F)F)c4)c3)ccc12	20.2%
CC(C)CNC(=O)c1ccccc1C(=O)NC1(C(=O)NCC(C)C)CCCC1	101% and 121%
CC1=C(/C=C/C(C)=C/C=C/C(C)=C/CO)C(C)(C)CCC1	103%
C=CCn1c(SCC(=O)Nc2ccc(C(=O)/C=C/c3ccc(Cl)cc3)cc2)nnc1-c1c[nH]c2ccccc12	62.2%
CC[C@H](C)[C@H](NC(=O)[C@H](CCCCN)NC(=O)[C@H](CCCCN)NC(=O)[C@@H](NC(=O)[C@@H](NC(=O)[C@@H](N)Cc1cnc[nH]1)[C@@H](C)CC)[C@@H](C)CC)C(=O)N[C@@H](CCCNC(=N)N)C(=O)N[C@H](C(=O)N[C@@H](Cc1c[nH]c2ccccc12)C(=O)N[C@@H](Cc1ccc(O)cc1)C(=O)N[C@@H](CCCNC(=N)N)C(=O)N[C@@H](CCCCN)C(=O)N[C@@H](C)C(=O)N[C@@H](Cc1c[nH]c2ccccc12)C(=O)N[C@@H](Cc1cnc[nH]1)C(=O)N[C@H](C(=O)N[C@@H](CC(C)C)C(=O)NCC(=O)N[C@@H](CCCCN)C(=O)N[C@H](C(N)=O)C(C)C)C(C)C)[C@@H](C)O	59.2%
Clc1ccc(-c2nc(Br)cn3ccnc23)cc1	78.9%
CC(C)C[C@H](NC(=O)[C@H](Cc1ccccc1)n1ccc(N2CCCCC2)cc1=O)B(O)O	-24.1% (active)
Cc1ccccc1NC(=O)Nc1nc2ccc([N+](=O)[O-])cc2s1	-3.68% (active)
O=c1c2cccc3c(Nc4ccccn4)ccc(c32)c2nc3ccccc3n12	-22.4% (active)
N=C(N)c1ccc(S(N)(=O)=O)cc1	96.8%
CN(C)c1cccc2c(S(=O)(=O)Nc3cccc(-c4csc(NC(=O)CCCCCN5CCN(CCO)CC5)n4)c3)cccc12	79.3%
CN(C)c1ccc(-c2cc(-c3c[nH]c4ccccc34)nc(N)c2C#N)cc1	39.7%
Nc1nsc(C(=O)c2ccc(O)cc2)n1	105%
Clc1ccc(-c2nc(-c3cccs3)no2)c(Cl)c1	8.37% (active)
NCc1cn2cc(Cl)sc2n1	101%
CC(=O)c1cnc(-c2ccccc2)nc1CBr	49.6%

Compound	growth
O=C(NNC(=O)c1ccc(-n2cc(-c3ccccc3)nn2)cc1)Nc1ccccc1	109%
C[C@@H]1C[C@@H]([C@@H](CC2CC(=O)NC(=O)C2)OC(=O)CC(=O)c2ccccc2)C(=O)[C@@H](C)C1	10.9%
Nc1c(C(=O)O)cc(Cl)cc1[N+](=O)[O-]	96.2%
CC(C)(C)c1cnc(CSc2cnc(NC(=O)C3CCNCC3)s2)o1	-43.7% (active)
NC(=O)n1c(=O)n(-c2cccc(C(F)(F)F)c2)c(=O)c2cc(-c3ccc(F)cc3F)ccc21	-8.88% (active)
N#CC1=C(N)Oc2c(c(N)nn2-c2ccccc2)C1c1ccc(Cl)cc1Cl (stereo not drawn)	129%
O=C(O)CNC(=O)CN1C(=O)c2ccccc2C1=O	106%
C#CCn1cc(C=C2C(=O)N(C)C(=O)N(C)C2=O)c2cc(Cl)ccc21	103%
Cc1ccc(-c2cc3nc(C(Cl)Cl)nc(-c4ccco4)n3n2)cc1	-41.3% (active)
O=C1OC(c2ccc(-c3ccccc3)cc2)=C/C1=C/c1cccs1	-47.5% (active)
CN1CCN(Cc2ccc(NC(=O)c3ccc(C(C)(C)C)c(C#Cc4cnc5cccnn45)c3)cc2C(F)(F)F)CC1	-6.22% (active)
Cc1ccc(/C(C#N)=C/c2ccc3c(c2)OCO3)cc1	43.9%
S=c1[nH]nc2ccccn12	98.2%
Cn1c(Nc2ccc(C(F)(F)F)cc2)nc2cc(Oc3ccnc(-c4ncc(C(F)(F)F)[nH]4)c3)ccc21	32.4%
CC1(C)CC(=O)CC2(C1)N=C(N)Nc1nc3ccccc3n12 (stereo not drawn)	107%
CCOc1cc(C(C)(C)C)ccc1C1=N[C@H](c2ccc(Cl)cc2)[C@H](c2ccc(Cl)cc2)N1C(=O)N1CCN(CC#Cc2cccc3c2CN([C@@H]2CCC(=O)NC2=O)C3=O)CC1	-21.9% (active)
